PubChem BioAssay (Tox21)
Records with an inconclusive call do not appear. The source made the active and inactive calls. Calls follow the shape of the dose curve; as a rule, active = well fitted inhibition curve with a large enough effect in the signal ratio in the repeat runs (not every such curve was filed as active); inconclusive = weak or mixed curves, or effect the other way; inactive = no such curve, though single readings can be large or run the other way; the % refers to the signal ratio.

The compounds below were run against Vitamin D3 receptor (Homo sapiens) (UniProt P11473) (assay: qHTS assay to identify small molecule antagonists of the vitamin D receptor (VDR) signaling pathway (AID 743223)). Details: VDR-UAS-bla HEK293T, beta-lactamase FRET ratio, 16 h; series mostly up to 61 µM.
Vitamin D3 receptor (Homo sapiens), sequence (P11473 whole entry, looked up): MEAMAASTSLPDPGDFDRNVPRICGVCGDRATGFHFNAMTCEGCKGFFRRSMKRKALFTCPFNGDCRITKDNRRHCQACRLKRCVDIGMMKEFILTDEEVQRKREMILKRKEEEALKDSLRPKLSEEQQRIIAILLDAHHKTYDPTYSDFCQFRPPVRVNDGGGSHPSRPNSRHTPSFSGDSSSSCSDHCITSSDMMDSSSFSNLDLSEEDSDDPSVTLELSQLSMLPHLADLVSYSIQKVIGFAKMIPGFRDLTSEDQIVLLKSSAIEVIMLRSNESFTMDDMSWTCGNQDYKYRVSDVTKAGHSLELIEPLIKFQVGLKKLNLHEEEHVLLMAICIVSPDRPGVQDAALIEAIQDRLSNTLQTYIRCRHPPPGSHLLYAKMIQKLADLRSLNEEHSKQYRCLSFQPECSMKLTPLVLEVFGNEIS
From the text: U.S. Tox21 Program National Center for Advancing Translational Sciences [NCATS] NIH Chemical Genomics Center [NCGC] U.S. Environmental Protection Agency [EPA] National Institutes of Environmental Health Sciences [NIEHS] National Toxicology Program [NTP] U.S. Food and Drug Administration [FDA] Tox21 Assay Overview: The vitamin D receptor (VDR), a member of nuclear hormone receptor superfamily, plays a critical role in calcium homeostasis and bone metabolism. It is also involved in cell differentiation and growth, and thrombogenicity.
Tox21 Assay Protocol Summary: VDR-bla cells were dispensed at 2,000 cells/5 uL of assay medium per well into black wall/clear-bottom 1536-well plates using a Multidrop Combi (Thermo Fisher Scientific, Waltham, MA) dispenser. After the assay plates were incubated at a 37C and 5% CO2 for 4 h, 23 nL of compounds dissolved in DMSO, positive controls or DMSO only was transferred to the assay plate by a Pintool station (Kalypsys, San Diego, CA), followed by addition of 1 uL of 1alpha, 25-Dihydroxy Vitamin D3 (3 nM, final concentration in the wells) using a Bioraptr Flying Reagent Dispenser (FRD) workstation (Beckman Coulter, Indianapolis, IN). The plates were incubated at 37C and 5% CO2 for 16 h, and then 1 uL of LiveBLAzerTM B/G FRET substrate was added using a Bioraptr FRD. The plates were incubated at room temperature for 2 h and fluorescence intensity was measured by an Envision plate reader (PerkinElmer, Shelton, CT).
`NCCOCCN` was tested, and the outcome was “inactive”. With `CCCCCCCCCOC(=O)c1ccccc1C(=O)OCCCCCCCCC` the outcome was “inactive”. In the case of `COS(=O)(=O)O`, the outcome is reported as “inactive”. With `CCOc1ccccc1OCC1CNCCO1` (stereo not given) the outcome was “inactive”. With `CCNC(=O)NCc1cccc(Cl)c1` the outcome was “inactive”. `c1ccc(-c2nn[nH]n2)cc1` was tested, and the outcome was “inactive”. In the case of `COc1cc(/C=C/C(N)=O)cc(OC)c1OC`, the outcome is reported as “inactive”. In the case of `O=Cc1cc2ccccc2o1`, the outcome is reported as “inactive”. For `C=C(C)C1CC=C(C)C(=O)C1` (stereo not given), the outcome was “inactive”. With `C=CCN1C[C@H](C(=O)N(CCCN(C)C)C(=O)NCC)C[C@@H]2c3cccc4[nH]cc(c34)C[C@H]21` the outcome was “inactive”. In the case of `CC(O)COC(C)(C)C` (stereo not given), the outcome is reported as “inactive”. In the case of `CCCCCCC1(C)CCC(=O)O1` (stereo not given), the outcome is reported as “inactive”. In the case of `CC(C)NCC(O)c1ccc2ccccc2c1` (stereo not given), the outcome is reported as “inactive”. `CCCCOC(=O)[C@H](C)O` was tested, and the outcome was “inactive”. In the case of `CC(C)=CCC[C@@](C)(O)[C@H]1CC=C(C)CC1`, the outcome is reported as “inactive”. `CC(C)COC(=O)c1ccccc1` was tested, and the outcome was “inactive”. `CC(C)[C@H]1CC[C@H](C)C[C@@H]1O` was tested, and the outcome was “inactive”. For `C/C(=C1\CCOC(=O)S1)N(C=O)Cc1cnc(C)nc1N`, the outcome was “inactive”. In the case of `C[C@H]1[C@@H](c2ccccc2)NC(=O)N1C`, the outcome is reported as “inactive”. `O=C(O)CNC(=O)CNC(=O)CNC(=O)CSC(=O)c1ccccc1` was tested, and the outcome was “inactive”. `CCCCCCCCCCCCCCC(=O)NC(CO)CCCCCCCCCCCCCC` (stereo not given) was tested, and the outcome was “inactive”. For `O=C1CCCCO1`, the outcome was “inactive”. For `CCCc1ccc(O)cc1`, the outcome was “inactive”. In the case of `CC(=O)O[C@@H]1CC2CCC1(C)C2(C)C` (stereo not given in full), the outcome is reported as “inactive”. With `COC(=O)c1cccc(Cl)c1` the outcome was “inactive”. `O=C(O)c1cc2ccccc2nc1C(=O)O` was tested, and the outcome was “inactive”. For `CC(C)=CCC/C(C)=C/COC=O`, the outcome was “inactive”. With `COc1ccc(CCO)cc1` the outcome was “inactive”. For `COC(C)(OC)OC`, the outcome was “inactive”. With `CC(=O)Nc1ccc(OC(=O)c2ccccc2OC(C)=O)cc1` the outcome was “inactive”. In the case of `COc1ccc2c(c1)c1c3n2CCN(C)C3=NCC1`, the outcome is reported as “inactive”. With `CC(=O)CC(=O)OC(C)(C)C` the outcome was “inactive”. In the case of `Cc1ccc(C)c([N+](=O)[O-])c1`, the outcome is reported as “inactive”. With `C=CCSSCCC` the outcome was “inactive”. `CC(=O)C1C(=O)C=C(C)OC1=O` (stereo not given) was tested, and the outcome was “inactive”. `COC(=O)c1ccccc1C(=O)O` was tested, and the outcome was “inactive”. `Cc1c(NC(=O)c2cccnc2)c(=O)n(-c2ccccc2)n1C` was tested, and the outcome was “inactive”. For `O=C(O)[C@H](O)c1ccccc1`, the outcome was “inactive”. In the case of `[O]=[Mo](=[O])=[O]`, the outcome is reported as “inactive”. In the case of `CCN1CCCC1CN` (stereo not given), the outcome is reported as “inactive”.
